The list shows a part of the results. The source made the active and inactive calls.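 The calls were made as follows, unless noted: active = binding below the plate cutoff, the plate median minus 3 SD, with a reading above zero; inconclusive = below the plate cutoff but reading exactly zero; inactive = the rest.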

AP-2 complex subunit beta (Homo sapiens), sequence (P63010 whole entry, looked up, the tested form may be a part, one chain of several): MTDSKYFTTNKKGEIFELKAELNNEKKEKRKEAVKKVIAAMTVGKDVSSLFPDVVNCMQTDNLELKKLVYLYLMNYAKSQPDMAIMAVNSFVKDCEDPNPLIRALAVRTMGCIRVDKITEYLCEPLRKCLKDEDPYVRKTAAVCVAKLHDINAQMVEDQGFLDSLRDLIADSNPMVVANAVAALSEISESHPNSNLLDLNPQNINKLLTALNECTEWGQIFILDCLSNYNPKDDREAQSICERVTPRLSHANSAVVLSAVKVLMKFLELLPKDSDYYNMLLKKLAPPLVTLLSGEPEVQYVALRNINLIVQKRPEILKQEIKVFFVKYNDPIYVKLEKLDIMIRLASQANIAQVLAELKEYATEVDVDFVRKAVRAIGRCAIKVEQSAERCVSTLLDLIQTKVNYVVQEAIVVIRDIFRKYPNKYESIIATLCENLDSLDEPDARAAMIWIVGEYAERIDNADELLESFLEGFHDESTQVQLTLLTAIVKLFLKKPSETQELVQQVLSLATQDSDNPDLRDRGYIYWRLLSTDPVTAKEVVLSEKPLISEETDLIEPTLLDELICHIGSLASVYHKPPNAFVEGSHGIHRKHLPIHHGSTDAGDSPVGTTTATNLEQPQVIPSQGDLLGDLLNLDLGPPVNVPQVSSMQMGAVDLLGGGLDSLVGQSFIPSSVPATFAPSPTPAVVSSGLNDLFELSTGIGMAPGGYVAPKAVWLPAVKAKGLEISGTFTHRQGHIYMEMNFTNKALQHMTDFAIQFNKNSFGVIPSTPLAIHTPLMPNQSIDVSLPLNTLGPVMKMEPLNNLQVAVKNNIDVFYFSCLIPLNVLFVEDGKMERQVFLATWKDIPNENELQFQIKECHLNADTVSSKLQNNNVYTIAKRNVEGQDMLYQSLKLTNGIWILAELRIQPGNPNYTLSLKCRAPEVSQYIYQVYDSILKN
Beta-adrenergic receptor kinase 1 (Homo sapiens), sequence (P25098 whole entry, looked up): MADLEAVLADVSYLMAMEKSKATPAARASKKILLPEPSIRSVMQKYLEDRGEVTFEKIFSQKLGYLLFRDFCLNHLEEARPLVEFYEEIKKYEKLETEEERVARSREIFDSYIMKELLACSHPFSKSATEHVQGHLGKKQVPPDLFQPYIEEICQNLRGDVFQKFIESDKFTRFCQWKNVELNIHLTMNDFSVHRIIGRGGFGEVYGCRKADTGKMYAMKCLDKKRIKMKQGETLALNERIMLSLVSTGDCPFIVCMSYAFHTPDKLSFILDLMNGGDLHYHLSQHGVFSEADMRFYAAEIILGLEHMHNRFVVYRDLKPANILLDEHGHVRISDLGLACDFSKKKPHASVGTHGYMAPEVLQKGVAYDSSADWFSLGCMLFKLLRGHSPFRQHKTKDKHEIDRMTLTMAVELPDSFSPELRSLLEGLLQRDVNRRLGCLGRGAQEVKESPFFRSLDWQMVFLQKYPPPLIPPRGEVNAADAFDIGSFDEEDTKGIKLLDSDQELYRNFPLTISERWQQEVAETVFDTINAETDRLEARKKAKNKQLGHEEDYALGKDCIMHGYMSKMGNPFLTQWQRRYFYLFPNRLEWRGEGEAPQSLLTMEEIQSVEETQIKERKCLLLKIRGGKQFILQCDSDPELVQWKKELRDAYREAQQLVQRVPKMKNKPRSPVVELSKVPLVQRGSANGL
Integrin beta-1 (Homo sapiens) + Integrin alpha-4 (Homo sapiens), sequence (P05556 whole entry, looked up): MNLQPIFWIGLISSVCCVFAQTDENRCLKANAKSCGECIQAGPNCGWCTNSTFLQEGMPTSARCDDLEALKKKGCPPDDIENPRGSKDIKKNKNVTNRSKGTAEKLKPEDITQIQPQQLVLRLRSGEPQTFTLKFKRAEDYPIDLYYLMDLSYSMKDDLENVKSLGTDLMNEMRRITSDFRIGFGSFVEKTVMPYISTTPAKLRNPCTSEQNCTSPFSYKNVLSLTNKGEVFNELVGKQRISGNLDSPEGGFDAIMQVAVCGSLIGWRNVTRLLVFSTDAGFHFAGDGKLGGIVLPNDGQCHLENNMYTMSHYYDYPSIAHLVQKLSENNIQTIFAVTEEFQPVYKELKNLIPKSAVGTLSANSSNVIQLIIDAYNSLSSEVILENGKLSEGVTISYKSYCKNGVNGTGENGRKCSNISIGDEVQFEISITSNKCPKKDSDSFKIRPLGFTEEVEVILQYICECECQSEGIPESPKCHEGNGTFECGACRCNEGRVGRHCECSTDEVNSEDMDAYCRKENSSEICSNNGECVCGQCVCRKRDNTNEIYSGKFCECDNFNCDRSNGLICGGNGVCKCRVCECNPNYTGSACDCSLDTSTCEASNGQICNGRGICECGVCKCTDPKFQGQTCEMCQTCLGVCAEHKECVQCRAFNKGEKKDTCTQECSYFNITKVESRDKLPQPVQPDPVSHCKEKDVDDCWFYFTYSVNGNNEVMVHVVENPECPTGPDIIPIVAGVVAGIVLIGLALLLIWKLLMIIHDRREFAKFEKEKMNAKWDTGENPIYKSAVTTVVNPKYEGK
Integrin beta-1 (Homo sapiens) + Integrin alpha-4 (Homo sapiens), sequence (P13612 whole entry, looked up): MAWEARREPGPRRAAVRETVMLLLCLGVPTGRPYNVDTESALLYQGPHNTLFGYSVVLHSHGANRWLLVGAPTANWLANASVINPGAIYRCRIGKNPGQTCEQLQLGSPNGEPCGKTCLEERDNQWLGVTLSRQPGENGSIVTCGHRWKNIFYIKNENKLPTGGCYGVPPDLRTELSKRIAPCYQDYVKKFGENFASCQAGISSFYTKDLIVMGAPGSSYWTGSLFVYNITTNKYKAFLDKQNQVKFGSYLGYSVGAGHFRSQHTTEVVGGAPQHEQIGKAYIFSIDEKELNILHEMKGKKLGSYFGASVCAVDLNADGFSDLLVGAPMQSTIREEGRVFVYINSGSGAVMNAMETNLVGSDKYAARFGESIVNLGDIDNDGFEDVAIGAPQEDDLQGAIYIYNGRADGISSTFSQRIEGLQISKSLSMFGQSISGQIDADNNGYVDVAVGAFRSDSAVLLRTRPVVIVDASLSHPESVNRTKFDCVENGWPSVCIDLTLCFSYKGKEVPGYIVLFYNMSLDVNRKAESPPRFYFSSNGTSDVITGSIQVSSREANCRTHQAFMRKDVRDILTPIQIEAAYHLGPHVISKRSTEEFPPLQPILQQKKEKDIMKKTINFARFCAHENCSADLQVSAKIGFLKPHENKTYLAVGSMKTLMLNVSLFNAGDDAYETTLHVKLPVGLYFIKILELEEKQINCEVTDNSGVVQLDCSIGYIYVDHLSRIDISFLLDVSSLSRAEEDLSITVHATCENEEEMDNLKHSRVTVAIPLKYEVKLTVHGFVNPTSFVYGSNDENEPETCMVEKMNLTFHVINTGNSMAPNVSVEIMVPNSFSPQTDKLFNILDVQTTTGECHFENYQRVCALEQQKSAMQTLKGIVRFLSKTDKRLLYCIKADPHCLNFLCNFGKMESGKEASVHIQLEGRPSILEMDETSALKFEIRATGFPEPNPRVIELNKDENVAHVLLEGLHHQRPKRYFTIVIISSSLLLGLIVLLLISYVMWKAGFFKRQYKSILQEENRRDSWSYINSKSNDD
ATP-binding cassette sub-family B member 6 (Homo sapiens), sequence (Q9NP58 whole entry, looked up): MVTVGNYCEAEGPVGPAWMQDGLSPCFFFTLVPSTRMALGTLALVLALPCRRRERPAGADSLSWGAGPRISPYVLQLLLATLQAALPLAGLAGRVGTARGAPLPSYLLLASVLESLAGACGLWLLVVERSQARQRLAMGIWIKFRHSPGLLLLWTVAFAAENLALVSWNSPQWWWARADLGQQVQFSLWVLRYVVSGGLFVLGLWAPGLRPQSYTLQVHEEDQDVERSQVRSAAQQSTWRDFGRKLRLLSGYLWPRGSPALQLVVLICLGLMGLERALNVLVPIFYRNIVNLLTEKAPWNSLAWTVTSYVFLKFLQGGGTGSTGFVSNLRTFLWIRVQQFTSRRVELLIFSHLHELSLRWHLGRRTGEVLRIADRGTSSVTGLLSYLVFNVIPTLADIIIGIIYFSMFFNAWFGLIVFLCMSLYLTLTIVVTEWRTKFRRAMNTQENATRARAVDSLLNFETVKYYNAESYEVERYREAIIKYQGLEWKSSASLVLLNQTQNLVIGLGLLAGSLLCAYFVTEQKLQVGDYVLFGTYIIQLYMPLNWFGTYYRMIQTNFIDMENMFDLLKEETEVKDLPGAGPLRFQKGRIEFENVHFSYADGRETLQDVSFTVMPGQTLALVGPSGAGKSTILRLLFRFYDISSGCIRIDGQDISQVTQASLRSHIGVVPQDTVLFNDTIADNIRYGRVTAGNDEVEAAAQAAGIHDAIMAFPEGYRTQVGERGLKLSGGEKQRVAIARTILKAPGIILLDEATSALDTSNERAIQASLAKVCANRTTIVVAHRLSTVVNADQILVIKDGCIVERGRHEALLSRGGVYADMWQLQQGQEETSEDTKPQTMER

Tested on in one experiment: not listed separately
Nature of the experiment: inhibitors of CD8+ T cell-vesicle binding, pilot screen, LFA-1/ICAM-1 modulator project, MLPCN validation set, flow cytometry (AID 2523;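 active = response below a set limit, under 55% cells CD8-positive and vesicle-bound, and CD8 cells' 90th-percentile brightness under 279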;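 as to vesicle binding response: mean PE anti-B7-1 fluorescence of CD8+ cells relative to row control; 100% = QL9-loaded vesicles with DMSO vehicle in the same plate row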). Particulars: 2C mouse CD8+ T cells, at 7 µM, stronger effect = lower value; double positive events: measured here: CD8+/vesicle+ event percentage.
For `COc1cc2c(cc1OC)-c1cc(NC3CCCCCC3)nc(=O)n1CC2`, the double positive events is 62.4% and the vesicle binding response was 601% (inactive).

As to `O=C(O)c1ccccc1OCCOc1ccccc1`, the double positive events amounted to 66% and the vesicle binding response was 133% (inactive).

Take `CCN1/C(=C/C=C/C=C/c2sc3ccccc3[n+]2CC)Sc2ccccc21`: the double positive events worked out at 81.6% and the vesicle binding response was 109% (inactive).

With `COC(=O)C1=NN(C(=O)c2cccc(Br)c2)C(O)(c2ccc(Cl)cc2)C1` (stereo not given), the vesicle binding response is 223% (inactive) and the double positive events was 63.4%.

Another experiment concerns the target Integrin beta-1 (Homo sapiens) + Integrin alpha-4 (Homo sapiens) (UniProt P13612+P05556). The experiment in a line: inhibition of HUTS-21 binding to VLA-4, pilot screen, VLA-4 allosteric modulator project, U937 cells, HUTS-21 mAb, flow cytometry, validation set (AID 2674;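 active = inhibition above 50%, about 3 SD of the validation set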;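 also: antibody binding induced by the VLA-4 ligand LDV present at three times its Kd; 0% = LDV ligand with antibody and no compound and 100% = antibody without LDV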). The note with it: HUTS-21 LIBS mAb binding, at 6.7 µM, stronger effect = higher value, binding induced by LDV ligand. (In general: A flow cytometer gives signals particle by particle.)
For `COc1cc2c(cc1OC)-c1cc(NC3CCCCCC3)nc(=O)n1CC2`, the inhibition (as a rule, the drop in the measured response relative to a control, in per cent) is -22.2% (inactive).

Regarding `O=C(O)c1ccccc1OCCOc1ccccc1`, the inhibition is 2.55% (inactive).

Consider `COC(=O)C1=NN(C(=O)c2cccc(Br)c2)C(O)(c2ccc(Cl)cc2)C1` (stereo not given), for which the inhibition was -83.5% (inactive).

Tested on in the next experiment: not listed separately
The experiment in a line: superoxide lowering in aged yeast cells, pilot screen, validation compound set (AID 2706;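 active = superoxide response below 65% of plate, a cut near 3 SD across the whole screen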;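 also: yeast exposed to compound for one week at 30 degrees C before staining; 100% = mean of all compound wells on the same plate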). Particulars: S. cerevisiae aging, superoxide DHE fluorescence; at 10 µM; stronger effect = lower value.
With `COc1cc2c(cc1OC)-c1cc(NC3CCCCCC3)nc(=O)n1CC2`, the superoxide response (% of plate) is 98.3% (inactive).

Regarding `O=C(O)c1ccccc1OCCOc1ccccc1`, the superoxide response (% of plate) is 43.5% (active).

As for `CCN1/C(=C/C=C/C=C/c2sc3ccccc3[n+]2CC)Sc2ccccc21`, the superoxide response (% of plate) is 89.6% (inactive).

With `COC(=O)C1=NN(C(=O)c2cccc(Br)c2)C(O)(c2ccc(Cl)cc2)C1` (stereo not given), the superoxide response (% of plate) was 93.4% (inactive).

Tested on in the next experiment: not listed separately
The experiment in a line: compound autofluorescence in yeast s288c, dose response, artefact control for yeast TOR pathway GFP screen, s288c strain (AID 2757;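 active = fluorescence span over the dose series, or activity score, above about 33, limit read from the data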;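 also: thousands of bead-calibrated equivalent soluble fluorophore molecules from median cell fluorescence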). The note with it: S. cerevisiae s288c, 520 nm autofluorescence, flow cytometry, 3 h; at 33 µM; stronger effect = higher value; zero means same as solvent-only cells.
Regarding `COc1ccc(/C=C/C(=O)c2cc(Br)ccc(=O)c2O)cc1`, the fluorescence change (kMESF span) was 68.2 (active).

For `O=C(/C=C/c1ccc(Cl)c([N+](=O)[O-])c1)c1cccnc1`, the fluorescence change (kMESF span) was 1.02 (inactive).

Consider `CN(c1ccccc1)c1ccc(/C=c2\s/c(=C(/C#N)C(=O)C(C)(C)C)n(Cc3ccco3)c2=O)cc1`, for which the fluorescence change (kMESF span) was 19.9 (inactive).

A further experiment addresses Beta-adrenergic receptor kinase 1 (Homo sapiens) (UniProt P25098). The experiment in a line: GRK2 binders displacing RNA aptamer, biochemical, validation, human GRK2, bead flow cytometry (AID 488806;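 active = aptamer binding inhibition above 30%, about 3 SD of noise from non-fluorescent compounds; inactive = inhibition at or below 30%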). The note with it: bead-bound GRK2, FAM-aptamer displacement, at 10 µM, stronger effect = higher value.
`COc1cc2c(cc1OC)-c1cc(NC3CCCCCC3)nc(=O)n1CC2`: the aptamer binding inhibition is 0% (inactive).

Consider `O=C(O)c1ccccc1OCCOc1ccccc1`, for which the aptamer binding inhibition was 2% (inactive).

Consider `CCN1/C(=C/C=C/C=C/c2sc3ccccc3[n+]2CC)Sc2ccccc21`, for which the aptamer binding inhibition was 39% (active).

On to `COC(=O)C1=NN(C(=O)c2cccc(Br)c2)C(O)(c2ccc(Cl)cc2)C1` (stereo not given), for which the aptamer binding inhibition is 3% (inactive).

In another experiment the target is Beta-2 adrenergic receptor (Homo sapiens) (UniProt P07550). The experiment in a line: beta2AR agonists driving receptor internalization, pilot screen, cell-based, FAP fluorogen, flow cytometry, validation set (AID 504459;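 active = percent response above 42, roughly 3 SD of non-fluorescent test compounds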;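 also: agonist-driven loss of surface beta2AR via internalization measured by FAP dye flow cytometry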). Particulars: Am2.2-beta2AR cells, FAP surface receptor flow cytometry; at 10 µM; stronger effect = higher value.
Beta-2 adrenergic receptor (Homo sapiens), sequence (P07550 whole entry, looked up): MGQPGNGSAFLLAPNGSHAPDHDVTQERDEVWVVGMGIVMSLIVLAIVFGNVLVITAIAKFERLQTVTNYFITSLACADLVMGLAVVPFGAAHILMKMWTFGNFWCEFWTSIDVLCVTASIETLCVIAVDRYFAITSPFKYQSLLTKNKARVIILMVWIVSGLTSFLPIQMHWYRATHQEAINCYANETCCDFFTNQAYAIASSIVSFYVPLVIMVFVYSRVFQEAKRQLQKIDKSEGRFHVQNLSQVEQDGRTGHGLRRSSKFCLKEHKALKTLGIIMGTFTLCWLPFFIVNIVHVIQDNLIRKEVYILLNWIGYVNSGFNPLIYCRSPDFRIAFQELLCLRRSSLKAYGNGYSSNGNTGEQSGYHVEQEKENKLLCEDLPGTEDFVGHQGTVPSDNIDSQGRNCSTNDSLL
As to `COc1cc2c(cc1OC)-c1cc(NC3CCCCCC3)nc(=O)n1CC2`, the response was -1.14% (inactive).

For the molecule `O=C(O)c1ccccc1OCCOc1ccccc1`, the response is 32.2% (inactive).

Turning to `CCN1/C(=C/C=C/C=C/c2sc3ccccc3[n+]2CC)Sc2ccccc21`, the response is -16.6% (inactive).

For `COC(=O)C1=NN(C(=O)c2cccc(Br)c2)C(O)(c2ccc(Cl)cc2)C1` (stereo not given), the response was -15.6% (inactive).

Another experiment has as its target AP-2 complex subunit beta (Homo sapiens) (UniProt P63010). The experiment in a line: inhibitors of arrestin peptide binding to AP2, pilot screen, biochemical, validation set, GST-AP2 beads, flow cytometry (AID 504541;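 active = inhibition above 54%, about 3 SD of non-fluorescent compounds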;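 also: AP2 carries R879A mutation and is captured from E. coli lysate; bead-bound FITC arrestin peptide fluorescence measuring arrestin peptide binding to AP2; 0% = DMSO wells and 100% = excess unlabeled arrestin peptide control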). Particulars: FITC arrestin peptide, at 10 µM, stronger effect = higher value, AP2 beta2 appendage fragment, R879A mutant.
With `COc1cc2c(cc1OC)-c1cc(NC3CCCCCC3)nc(=O)n1CC2`, the inhibition is 17% (inactive).

`O=C(O)c1ccccc1OCCOc1ccccc1`: the inhibition is 52.1% (inactive).

With `CCN1/C(=C/C=C/C=C/c2sc3ccccc3[n+]2CC)Sc2ccccc21`, the inhibition was 75.8% (active).

As for `COC(=O)C1=NN(C(=O)c2cccc(Br)c2)C(O)(c2ccc(Cl)cc2)C1` (stereo not given), the inhibition was -11.3% (inactive).

Tested on in a further experiment: not listed separately
Nature of the experiment: yeast V-ATPase proton transport modulators, S. cerevisiae, pHLuorin, HTS validation (AID 504600; in the data active = response above about 15%;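 also: plate controls were DMSO for no effect and reference compound for full effect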). The note with it: S. cerevisiae pHLuorin cytosolic pH, at 10 µM, stronger effect = higher value.
Regarding `COc1cc2c(cc1OC)-c1cc(NC3CCCCCC3)nc(=O)n1CC2`, the response is -1.05% (inactive).

Take `O=C(O)c1ccccc1OCCOc1ccccc1`: the response is -1.15% (inactive).

As for `CCN1/C(=C/C=C/C=C/c2sc3ccccc3[n+]2CC)Sc2ccccc21`, the response is -3.07% (inactive).

In the case of `COC(=O)C1=NN(C(=O)c2cccc(Br)c2)C(O)(c2ccc(Cl)cc2)C1` (stereo not given), the response was -0.27% (inactive).

In another experiment the test system is anti-desmoglein-3 scFv antibody binding to human DSG3. The experiment in a line: inhibitors of anti-DSG3 scFv binding to DSG3, pilot screen, biochemical, validation compound set, bead-based, flow cytometry (AID 588368).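 Also: signal is the median channel fluorescence of bead-bound GFP antibody.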 The note with it: Protein G beads, DSG3-Fc, scFv-GFP binding, at 10 µM, stronger effect = lower value.
In the case of `COc1cc2c(cc1OC)-c1cc(NC3CCCCCC3)nc(=O)n1CC2`, the binding (% of control) was 107% (inactive).

Turning to `O=C(O)c1ccccc1OCCOc1ccccc1`, the binding (% of control) is 96% (inactive).

`CCN1/C(=C/C=C/C=C/c2sc3ccccc3[n+]2CC)Sc2ccccc21`: the binding (% of control) was 121% (inactive).

As for `COC(=O)C1=NN(C(=O)c2cccc(Br)c2)C(O)(c2ccc(Cl)cc2)C1` (stereo not given), the binding (% of control) is 109% (inactive).

Tested on in a further experiment: not listed separately
Nature of the experiment: inhibitors of fungal efflux pumps CDR1, CDR2, MDR1, pilot screen, validation compound set, multiplex, phenotypic (AID 588506;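 active = efflux inhibition above 0.42, the validation set average plus 4 SD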;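 also: Nile Red retained in cells so higher fluorescence means more efflux inhibition; 0 = negative control wells and 1 = enniatin B 25 µM full block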). The note with it: S. cerevisiae pump-expressing triplex, Nile Red efflux flow cytometry; at 10 µM; stronger effect = higher value; the pumps come from Candida albicans.
As for `COc1cc2c(cc1OC)-c1cc(NC3CCCCCC3)nc(=O)n1CC2`, the efflux inhibition (fraction of control) was 0.21 (inactive).

Consider `O=C(O)c1ccccc1OCCOc1ccccc1`, for which the efflux inhibition (fraction of control) was 0.74 (active).

For the molecule `CCN1/C(=C/C=C/C=C/c2sc3ccccc3[n+]2CC)Sc2ccccc21`, the efflux inhibition (fraction of control) was 0.73 (active).

As to `COC(=O)C1=NN(C(=O)c2cccc(Br)c2)C(O)(c2ccc(Cl)cc2)C1` (stereo not given), the efflux inhibition (fraction of control) was -0.1 (inactive).

Another experiment has as its target ATP-binding cassette sub-family B member 6 (Homo sapiens) (UniProt Q9NP58). The experiment in a line: ABCB6 transporter inhibitors, pilot screen, K562-ABCB6 cells, flow cytometry, validation set (AID 588550;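 active = inhibition above the screen-wide mean plus 3 SD, about 51%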;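 also: 0% = DMSO wells and 100% = benzethonium chloride 70 µM positive control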). Particulars: K562-ABCB6 porphyrin accumulation, 1 h, at 10 µM, stronger effect = higher value.
Consider `COc1cc2c(cc1OC)-c1cc(NC3CCCCCC3)nc(=O)n1CC2`, for which the inhibition is -6% (inactive).

On to `O=C(O)c1ccccc1OCCOc1ccccc1`, for which the inhibition was 8% (inactive).

Regarding `CCN1/C(=C/C=C/C=C/c2sc3ccccc3[n+]2CC)Sc2ccccc21`, the inhibition is 10% (inactive).

In the case of `COC(=O)C1=NN(C(=O)c2cccc(Br)c2)C(O)(c2ccc(Cl)cc2)C1` (stereo not given), the inhibition was -2% (inactive).

Tested on in the next experiment: not listed separately
Nature of the experiment: promoters of myeloid differentiation in arrested cells, primary screen, cell-based, GFP/MAC1 double positive, flow cytometry, validation set (AID 588685;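 active = differentiation response of at least 50%, scaled between solvent and reference control, from cells with both markers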;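 also: compound exposure lasts four days before antibody staining and flow analysis; 0% = DMSO wells and 100% = 5 µM fulvestrant positive control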). Particulars: ER-HoxA9 marrow cells, stronger effect = higher value, normalized: vehicle 0, fulvestrant 100.
In the case of `COc1cc2c(cc1OC)-c1cc(NC3CCCCCC3)nc(=O)n1CC2`, the differentiation response is 7.09% (inactive).

Turning to `O=C(O)c1ccccc1OCCOc1ccccc1`, the differentiation response is 34.6% (inactive).

In the case of `CCN1/C(=C/C=C/C=C/c2sc3ccccc3[n+]2CC)Sc2ccccc21`, the differentiation response was 7.37% (inactive).

For the molecule `COC(=O)C1=NN(C(=O)c2cccc(Br)c2)C(O)(c2ccc(Cl)cc2)C1` (stereo not given), the differentiation response is 11% (inactive).
